Laboratory results: PubChem BioAssay (NCI)
Compounds without any hit were thinned out: in the full panel of roughly 79,000, 15% have a hit. A number with no mark means an inactive call. The source made the active and inactive calls. Cut-off read from the data, not from the text of the source: active = growth inhibition above about 70%; inactive = the rest.

What was measured:
[1] = NCI Yeast Anticancer Drug Screen. Data for the rad50 strain (AID 155);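 note: 0% = growth of vehicle-only cultures of the same strain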; settings: S. cerevisiae rad50 strain growth inhibition, stronger effect = higher value
Outline: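 Vehicle-treated cultures provide the reference for the growth inhibition reported for compound-exposed, repair-deficient yeast.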

[2] = NCI Yeast Anticancer Drug Screen. Data for the mec2-1 strain (AID 157); settings: S. cerevisiae mec2-1 strain, stronger effect = higher value
Outline: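 Cells of the genetically defined mec2-1 yeast strain are incubated with test compound. Inhibition of growth is calculated against vehicle-treated controls.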

[3] = NCI Yeast Anticancer Drug Screen. Data for the sgs1 mgt1 strain (AID 161);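 note: 0% = growth of cultures given vehicle only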; settings: S. cerevisiae sgs1 mgt1 strain, stronger effect = higher value
Outline: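 Mutant yeast exposed to compound; growth scored against vehicle-only wells.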

[4] = NCI Yeast Anticancer Drug Screen. Data for the cln2 rad14 strain (AID 165);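 note: 0% = growth equal to vehicle treated cultures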; settings: S. cerevisiae cln2 rad14 strain, stronger effect = higher value
Outline: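 The screen exposed genetically defined yeast (cln2 rad14) to test compounds and scored growth inhibition relative to vehicle-treated controls.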

[5] = NCI Yeast Anticancer Drug Screen. Data for the bub3 strain (AID 167); settings: S. cerevisiae bub3 mutant strain, stronger effect = higher value
Outline: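 Mutant yeast screening strain plus compound; vehicle-treated cultures serve as the 0% inhibition reference.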

[6] = NCI Yeast Anticancer Drug Screen. Data for the mlh1 rad18 strain (AID 175); settings: S. cerevisiae mlh1 rad18 strain growth inhibition, stronger effect = higher value
Outline: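 Compound-treated yeast growth, normalised to vehicle controls. Strain bears defined DNA repair mutations.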

[7] = at 5.0 µM (retest, dose inferred, filed as 0.5)
[8] = at 50.0 µM (retest, dose inferred, filed as 5.0)

| Compound | growth inhibition [1, 7] | growth inhibition [1, 8] | growth inhibition ([1]; at 50.0 µM) | growth inhibition [2, 7] | growth inhibition [2, 8] | growth inhibition ([2]; at 50.0 µM) | growth inhibition [3, 7] | growth inhibition [3, 8] | growth inhibition ([3]; at 50.0 µM) | growth inhibition [4, 7] | growth inhibition [4, 8] | growth inhibition ([4]; at 50.0 µM) | growth inhibition [5, 7] | growth inhibition [5, 8] | growth inhibition ([5]; at 50.0 µM) | growth inhibition [6, 7] | growth inhibition [6, 8] | growth inhibition ([6]; at 50.0 µM) |
| --- | --- | --- | --- | --- | --- | --- | --- | --- | --- | --- | --- | --- | --- | --- | --- | --- | --- | --- |
| CCOC(=O)C(NC(=O)c1ccccc1)[CH](c1ccc(OC)cc1)[Sn]([c]1ccccc1)([c]1ccccc1)[c]1ccccc1 (stereo not given) | 65% | 89% (active) | 77.7% (active) | 37% | 91% (active) | 75.2% (active) | 38% | 88% (active) | 79.2% (active) | 26% | 48% | 54.5% | 44% | 94% (active) | 79% (active) | 64% | 86% (active) | 69.1% |
| CN(Cc1cnc2nc(N)nc(N)c2n1)c1ccc(C(=O)NC(CCC(=O)O)C(=O)O)c(Cl)c1Cl (stereo not given) | -4% | 79% (active) | 94.2% (active) | 41% | 98% (active) | 98.2% (active) | -5% | 55% | 85.5% (active) | -8% | -13% | -11.2% | -21% | 64% | 77.5% (active) | 13% | 82% (active) | 88.2% (active) |
| NC(=O)C1CCCN1C(=O)C1CCCN(Cc2ccc(CN3CCCC(C(=O)N4CCCC4C(N)=O)C3)cc2)C1 (stereo not given) | -1% | -5% | 91.5% (active) | 8% | 1% | 74.2% (active) | -10% | -11% | 74.4% (active) | -13% | 11% | 74.7% (active) | 16% | 13% | 78.8% (active) | -10% | -12% | 78.3% (active) |
| N#Cc1c(Cl)cc(Cl)n2c1nc1ccccc12 | 46% | 97% (active) | 91.2% (active) | 29% | 99% (active) | 94% (active) | 56% | 100% (active) | 93% (active) | 43% | 99% (active) | 91.7% (active) | 56% | 99% (active) | 91.3% (active) | 43% | 97% (active) | 92.3% (active) |
| COc1ccccc1NC(=O)C1=C(C)NC(C)=C(C(=O)Nc2ccccc2OC)C1c1ccc(OC)c(OC)c1 | 9% | 50% | 55.9% | -3% | 43% | 26.6% | 9% | 48% | 49.9% | -4% | 31% | -38.9% | -1% | 51% | -3.55% | 2% | 38% | 23.9% |
| COC(=O)C1(COCc2ccccc2)CCCC2OC21 (stereo not given) | 16% | -2% | 2.95% | 6% | -4% | -5.2% | -31% | -2% | 10.4% | 19% | 43% | -2.55% | 5% | 79% (active) | 2.45% | 9% | 10% | 6.5% |
| CCOC(=O)Oc1ccc(C)cc1[N+](=O)[O-] | -1% | 13% | 67.6% | -4% | 1% | 31.1% | -1% | 2% | 47.5% | 2% | 12% | 55.6% | -1% | 4% | 23.6% | -3% | 20% | 88.3% (active) |
| Clc1ccc2nc(Cl)c(Cl)nc2c1 | -143% | 42% | 81.3% (active) | -43% | 27% | 45.3% | -56% | 76% (active) | 88.9% (active) | -54% | 51% | 59.5% | -71% | 44% | 65.2% | -137% | 62% | 69.6% |
| Cc1cc(C)c(O)c(C(C)(C)C)c1 | -1% | 3% | 92.3% (active) | 1% | 1% | 59.7% | 1% | 0% | 74.7% (active) | 2% | 8% | 64.6% | 3% | -10% | 66.8% | 2% | 4% | 89.7% (active) |
| N#CCc1nc2c(s1)C(=O)c1ccccc1C2=O | 52% | 99% (active) | 71.4% (active) | 48% | 100% (active) | 82.5% (active) | 47% | 100% (active) | 41.8% | 30% | 98% (active) | 35.2% | 55% | 99% (active) | 87.2% (active) | 67% | 99% (active) | 68.7% |
